From PubChem BioAssay (NCI) come the findings set out here.

Compounds without any hit were thinned out: in the full panel of roughly 83,000, 20% have a hit.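 The endpoint reported here, percent growth, reads 100 for growth as untreated, 0 for no net growth and -100 for all cells dead.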 A number with no mark means an inactive call. Active and inactive are the calls of the source. How the source made its calls: active means growth percent below 10; inactive means the rest.

Test systems include NCI-H23 lung; NCI-H226 lung; NCI-H322M lung; HOP-62 NSCLC; NCI-H460 lung; HOP-92 NSCLC; NCI-H522 lung; A549/ATCC NSCLC; 786-0 renal; COLO 205 colon; DU-145 prostate; K-562 leukemia; MALME-3M melanoma; MDA-MB-231 breast; RXF 393 renal; SF-268 CNS; SF-295 CNS; SF-539 CNS; UACC-257 melanoma; M14 melanoma.
Assay in all cases: NCI-60 one-dose screen, 48 h (100 = growth as untreated, 0 = no growth, -100 = all killed)
Holding throughout (conditions): 10 µM unless noted

For `FC(F)(F)c1cc2c(Cl)ncnc2n1CCN1CCCCC1`, the growth in the test on NCI-H23 lung was 34.8%; with NCI-H226 lung it was 97.8%; with NCI-H322M lung, 64.2%; with HOP-62 NSCLC it was 76.3%; with NCI-H460 lung it was 57.9%; with HOP-92 NSCLC, 94.3%. The growth in the test on NCI-H522 lung was -80.1% (active); in the test on A549/ATCC NSCLC it was 95.5%; with 786-0 renal, 92.5%; in the test on COLO 205 colon it was 75.2%; in the test with DU-145 prostate, 50%; in the test with K-562 leukemia, 0.547% (active). The growth was 86.9% with MALME-3M melanoma; 38.8% in the test with MDA-MB-231 breast; 80.8% in the test with RXF 393 renal; 9.33% (active) with SF-268 CNS; 80.9% in the test on SF-295 CNS; 73.4% with SF-539 CNS. Also, the growth is 73.6% with UACC-257 melanoma and 24.1% with M14 melanoma.
Regarding `COc1ccc2c(c1)c(-c1cc(N)n3nc(-c4c[nH]c5ccccc45)cc3n1)cn2C`, the growth in the test with NCI-H23 lung was -69.9% (active); with NCI-H226 lung, -33.1% (active); in the test with NCI-H322M lung, -53.5% (active); in the test with HOP-62 NSCLC it was -71.5% (active); with NCI-H460 lung it was -69.7% (active); in the test with HOP-92 NSCLC, -66.7% (active). For the same compound, the growth in the test on NCI-H522 lung is -70.4% (active); with A549/ATCC NSCLC, -88.1% (active); with 786-0 renal it was -84.5% (active); with COLO 205 colon it was -83.9% (active); in the test with DU-145 prostate it was -46.6% (active); in the test with K-562 leukemia, 1.75% (active). Moreover, the growth is -89.9% (active) in the test on MALME-3M melanoma; -75.7% (active) in the test on MDA-MB-231 breast; -79% (active) with RXF 393 renal; -41.1% (active) in the test with SF-268 CNS; -76.9% (active) in the test with SF-295 CNS; -97.1% (active) in the test with SF-539 CNS. In addition, the growth with UACC-257 melanoma was -89.6% (active); with M14 melanoma it was -71.2% (active).
Regarding `C=CCSc1nnc(-c2ccc(-c3nc4ccc(Cl)cc4[nH]3)cc2)o1`, the growth with NCI-H23 lung is 76.2%; in the test with NCI-H226 lung, 103%; with NCI-H322M lung, 86.7%; in the test with HOP-62 NSCLC it was 39.9%; in the test with NCI-H460 lung, 38.1%; in the test with HOP-92 NSCLC it was 81.8%. Also, the growth was 29.8% in the test on NCI-H522 lung; 60.3% in the test on A549/ATCC NSCLC; 76.4% in the test with 786-0 renal; 55.7% in the test with COLO 205 colon; 85% in the test with DU-145 prostate; 19.5% with K-562 leukemia. The growth in the test on MALME-3M melanoma was 39.3%; with MDA-MB-231 breast it was 41.2%; in the test on RXF 393 renal, 53.1%; with SF-268 CNS, 75.7%; in the test with SF-295 CNS, 58.2%; in the test on SF-539 CNS it was 56.3%. The figures for the growth with UACC-257 melanoma and in the test with M14 melanoma were 68.2% and 28.7%, respectively.
With `O=C(CSc1nc2sc3c(c2c(=O)n1-c1ccc(Cl)cc1)CCCC3)NNC(=O)c1ccc(Br)cc1`, the growth in the test on NCI-H23 lung is 55.6%; in the test on NCI-H226 lung, 45.2%; in the test with NCI-H322M lung, 52.7%; in the test on HOP-62 NSCLC it was 17%; with NCI-H460 lung, 76.9%; in the test on HOP-92 NSCLC, 61.2%. For the same compound, the growth is 64.4% in the test with NCI-H522 lung; 82.6% in the test with A549/ATCC NSCLC; 98.5% in the test on 786-0 renal; 120% in the test on COLO 205 colon; 97.4% in the test on DU-145 prostate; 55.5% with K-562 leukemia. For the same compound, the growth in the test on MALME-3M melanoma was 69.2%; with MDA-MB-231 breast, 25.6%; with RXF 393 renal it was 76%; in the test with SF-268 CNS it was 84.9%; with SF-295 CNS, 84.1%; in the test on SF-539 CNS it was -29.5% (active). In addition, the growth in the test on UACC-257 melanoma is 98.6%; in the test on M14 melanoma, 71.9%.
As to `Nc1nn2c(-c3cc4cc(Br)ccc4oc3=O)ccnc2c1N=Nc1ccc(Br)cc1`, the growth with NCI-H23 lung was -7.78% (active); in the test with NCI-H226 lung, -25% (active); with NCI-H322M lung it was 23.7%; with HOP-62 NSCLC it was -11.9% (active); in the test on NCI-H460 lung it was 15%; with HOP-92 NSCLC, -5.4% (active). In addition, the growth is 24.6% in the test on NCI-H522 lung; 39.6% in the test with A549/ATCC NSCLC; 13.8% in the test on 786-0 renal; 35.8% in the test with COLO 205 colon; 36.8% in the test on DU-145 prostate; 32.4% with K-562 leukemia. For the same compound, the growth with MALME-3M melanoma is 52.1%; in the test on MDA-MB-231 breast it was -43.8% (active); with RXF 393 renal it was -31.4% (active); in the test with SF-268 CNS it was 26.9%; in the test on SF-295 CNS, -37% (active); with SF-539 CNS it was -71.4% (active). Moreover, the growth in the test with UACC-257 melanoma is 87.8%; in the test on M14 melanoma, 42.4%.
Turning to `CC(=O)c1c2c(c3ccc4c5ccccc5ccc4n13)C(=O)c1ccccc1C2=O`, the growth was 68.4% with NCI-H23 lung; 54.8% in the test with NCI-H226 lung; 92.9% with NCI-H322M lung; 70.7% in the test with HOP-62 NSCLC; 28% with NCI-H460 lung; 94.9% in the test on HOP-92 NSCLC. Also, the growth in the test with NCI-H522 lung was 91.9%; in the test on A549/ATCC NSCLC it was 84.1%; with 786-0 renal, 78.5%; in the test on COLO 205 colon, 99.8%; with DU-145 prostate it was 102%; in the test on K-562 leukemia, 103%. The growth in the test on MALME-3M melanoma was -49.5% (active); in the test on MDA-MB-231 breast it was 77.3%; in the test on RXF 393 renal it was 59.6%; in the test on SF-268 CNS, 98%; with SF-295 CNS it was 92.5%; in the test on SF-539 CNS, 77.6%. In addition, the figures for the growth in the test with UACC-257 melanoma and with M14 melanoma were 97.5% and 65.7%, respectively.
Consider `CCOc1ccccc1[C@H]1C(C(=O)c2ccc(Cl)cc2)C2(N[C@@H]1c1ccccc1)C(=O)Nc1ccc(Br)cc12` (stereo not given in full), for which the growth was -39.1% (active) with NCI-H23 lung; -68.4% (active) in the test on NCI-H226 lung; 15.8% in the test on NCI-H322M lung; 7.94% (active) in the test with HOP-62 NSCLC; 2.95% (active) in the test on NCI-H460 lung; -46.9% (active) in the test on HOP-92 NSCLC. Further, the growth was -4.42% (active) in the test with NCI-H522 lung; 41% in the test on A549/ATCC NSCLC; -76.5% (active) with 786-0 renal; -82.3% (active) in the test on COLO 205 colon; 23% in the test on DU-145 prostate; -13% (active) with K-562 leukemia. Besides, the growth was -15% (active) with MALME-3M melanoma; -68.7% (active) in the test on MDA-MB-231 breast; -88.4% (active) in the test on RXF 393 renal; 14.2% with SF-268 CNS; -42.6% (active) with SF-295 CNS; -70.2% (active) in the test with SF-539 CNS. Also, the growth with UACC-257 melanoma is 44%; with M14 melanoma, -38% (active).
